Targets with a hit are over-represented here; the source holds about 7,900 in all. About 0.6% of all pairs of compound and target were hits.
These targets were tested with c1cn2cc(-c3ccc4cn[nH]c4c3)nc(Nc3ccc(N4CCOCC4)cc3)c2n1 [entospletinib] (assay: log2 fold change, soluble protein after heating vs DMSO (PISA); higher = thermal stabilisation; K562 cells, 10 uM, 30 min; active = over 0.2 and 3.5 SD of the protein, either way, in both replicates (recomputed)).
Procedure, shortened: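 Soluble protein was defined as the supernatant after 21,000xg for 90 min. It came from K562 cells at 2×10^6 cells/mL given 10 μM compound for 30 min, heated in aliquots for 3 min across 48°C-58°C, pooled, and extracted in PBS with 0.5% NP-40 at 4°C, and was quantified by TMTpro 16plex LC-MS/MS with equalised channel sums. Thermal stability against control samples, from duplicates, is reported as log2 fold change.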

Chain of UniProt Q69YH5 (Q69YH5 whole entry, looked up): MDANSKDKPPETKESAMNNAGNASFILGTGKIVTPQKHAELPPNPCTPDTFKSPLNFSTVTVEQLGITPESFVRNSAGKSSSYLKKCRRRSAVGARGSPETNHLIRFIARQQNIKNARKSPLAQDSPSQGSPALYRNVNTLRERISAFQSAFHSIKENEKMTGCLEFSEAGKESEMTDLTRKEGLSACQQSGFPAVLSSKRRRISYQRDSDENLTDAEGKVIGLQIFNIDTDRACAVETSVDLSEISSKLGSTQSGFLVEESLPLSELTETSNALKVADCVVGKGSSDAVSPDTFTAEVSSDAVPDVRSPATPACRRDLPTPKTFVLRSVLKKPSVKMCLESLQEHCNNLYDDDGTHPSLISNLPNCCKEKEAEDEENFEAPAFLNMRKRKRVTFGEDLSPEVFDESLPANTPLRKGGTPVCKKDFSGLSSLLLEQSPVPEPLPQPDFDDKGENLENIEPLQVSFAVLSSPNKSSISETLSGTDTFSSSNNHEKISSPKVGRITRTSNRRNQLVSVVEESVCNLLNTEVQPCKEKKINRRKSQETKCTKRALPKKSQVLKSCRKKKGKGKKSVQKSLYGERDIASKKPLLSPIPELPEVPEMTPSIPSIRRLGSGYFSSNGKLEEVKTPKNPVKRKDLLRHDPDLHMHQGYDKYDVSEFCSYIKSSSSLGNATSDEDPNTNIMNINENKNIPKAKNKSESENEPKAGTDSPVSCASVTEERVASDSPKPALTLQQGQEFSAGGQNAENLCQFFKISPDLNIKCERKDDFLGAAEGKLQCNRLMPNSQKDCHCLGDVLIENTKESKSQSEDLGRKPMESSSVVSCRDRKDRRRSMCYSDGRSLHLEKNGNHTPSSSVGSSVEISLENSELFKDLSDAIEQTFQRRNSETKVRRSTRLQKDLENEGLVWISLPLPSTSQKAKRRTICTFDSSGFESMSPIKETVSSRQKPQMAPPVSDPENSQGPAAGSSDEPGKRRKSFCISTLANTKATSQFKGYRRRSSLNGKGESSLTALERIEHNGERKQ
Chain of UniProt Q9Y5S2 (Q9Y5S2 whole entry, looked up): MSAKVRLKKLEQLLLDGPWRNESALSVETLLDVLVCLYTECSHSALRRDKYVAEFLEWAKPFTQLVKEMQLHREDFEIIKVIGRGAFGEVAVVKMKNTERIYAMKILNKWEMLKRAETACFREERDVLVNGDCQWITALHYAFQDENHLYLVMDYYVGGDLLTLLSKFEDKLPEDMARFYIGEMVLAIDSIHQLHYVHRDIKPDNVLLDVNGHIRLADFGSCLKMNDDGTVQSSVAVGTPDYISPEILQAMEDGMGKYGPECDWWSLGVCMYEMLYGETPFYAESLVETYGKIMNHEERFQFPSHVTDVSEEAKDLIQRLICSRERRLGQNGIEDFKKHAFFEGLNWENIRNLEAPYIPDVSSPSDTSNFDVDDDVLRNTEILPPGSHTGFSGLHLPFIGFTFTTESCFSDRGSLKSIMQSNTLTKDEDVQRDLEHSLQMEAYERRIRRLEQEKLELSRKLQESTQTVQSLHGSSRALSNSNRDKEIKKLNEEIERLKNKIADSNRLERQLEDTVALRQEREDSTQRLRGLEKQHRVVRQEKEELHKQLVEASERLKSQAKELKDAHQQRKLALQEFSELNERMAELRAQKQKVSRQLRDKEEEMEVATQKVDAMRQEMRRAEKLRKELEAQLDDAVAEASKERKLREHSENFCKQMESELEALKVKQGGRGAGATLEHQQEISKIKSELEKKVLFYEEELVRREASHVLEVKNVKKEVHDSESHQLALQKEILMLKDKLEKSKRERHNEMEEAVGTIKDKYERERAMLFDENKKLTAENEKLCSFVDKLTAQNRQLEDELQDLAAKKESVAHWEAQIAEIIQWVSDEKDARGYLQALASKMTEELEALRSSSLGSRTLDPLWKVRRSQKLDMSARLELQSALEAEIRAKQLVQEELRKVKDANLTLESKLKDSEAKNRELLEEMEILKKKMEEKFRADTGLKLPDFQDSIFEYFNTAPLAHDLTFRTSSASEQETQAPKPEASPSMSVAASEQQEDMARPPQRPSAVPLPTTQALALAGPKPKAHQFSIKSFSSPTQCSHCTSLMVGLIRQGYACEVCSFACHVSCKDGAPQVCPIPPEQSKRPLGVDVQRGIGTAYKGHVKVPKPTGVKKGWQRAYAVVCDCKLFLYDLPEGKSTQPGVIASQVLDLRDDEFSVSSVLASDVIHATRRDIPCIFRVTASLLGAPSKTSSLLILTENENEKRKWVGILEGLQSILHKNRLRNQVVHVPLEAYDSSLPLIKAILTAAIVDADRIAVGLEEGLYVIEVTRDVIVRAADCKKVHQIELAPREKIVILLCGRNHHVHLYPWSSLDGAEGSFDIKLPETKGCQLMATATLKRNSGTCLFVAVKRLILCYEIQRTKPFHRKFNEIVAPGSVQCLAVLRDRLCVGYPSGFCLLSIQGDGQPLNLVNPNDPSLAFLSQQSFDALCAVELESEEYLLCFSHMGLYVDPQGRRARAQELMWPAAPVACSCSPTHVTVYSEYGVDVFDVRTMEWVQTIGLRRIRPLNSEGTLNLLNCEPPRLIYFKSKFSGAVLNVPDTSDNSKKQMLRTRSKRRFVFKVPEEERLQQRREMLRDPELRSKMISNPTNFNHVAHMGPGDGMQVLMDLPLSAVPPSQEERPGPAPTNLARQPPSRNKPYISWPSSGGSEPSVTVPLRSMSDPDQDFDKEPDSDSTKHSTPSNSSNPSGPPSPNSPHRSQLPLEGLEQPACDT
Chain of UniProt P30305 (P30305 whole entry, looked up): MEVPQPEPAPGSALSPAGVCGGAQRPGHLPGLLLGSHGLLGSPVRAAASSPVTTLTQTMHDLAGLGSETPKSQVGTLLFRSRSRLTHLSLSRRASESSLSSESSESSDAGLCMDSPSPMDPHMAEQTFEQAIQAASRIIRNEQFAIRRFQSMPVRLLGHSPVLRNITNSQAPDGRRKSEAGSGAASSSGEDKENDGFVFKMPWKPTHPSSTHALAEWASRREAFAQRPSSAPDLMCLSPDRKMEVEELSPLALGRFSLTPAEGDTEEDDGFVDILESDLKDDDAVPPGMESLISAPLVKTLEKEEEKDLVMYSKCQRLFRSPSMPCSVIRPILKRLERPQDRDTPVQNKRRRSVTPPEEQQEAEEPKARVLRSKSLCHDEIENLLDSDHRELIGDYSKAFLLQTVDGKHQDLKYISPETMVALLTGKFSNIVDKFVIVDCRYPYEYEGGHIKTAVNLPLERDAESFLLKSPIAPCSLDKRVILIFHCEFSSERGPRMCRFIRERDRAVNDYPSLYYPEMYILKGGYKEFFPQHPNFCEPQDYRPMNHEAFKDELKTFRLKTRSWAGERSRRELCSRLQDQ
Chain of UniProt Q8IWV2 (Q8IWV2 whole entry, looked up): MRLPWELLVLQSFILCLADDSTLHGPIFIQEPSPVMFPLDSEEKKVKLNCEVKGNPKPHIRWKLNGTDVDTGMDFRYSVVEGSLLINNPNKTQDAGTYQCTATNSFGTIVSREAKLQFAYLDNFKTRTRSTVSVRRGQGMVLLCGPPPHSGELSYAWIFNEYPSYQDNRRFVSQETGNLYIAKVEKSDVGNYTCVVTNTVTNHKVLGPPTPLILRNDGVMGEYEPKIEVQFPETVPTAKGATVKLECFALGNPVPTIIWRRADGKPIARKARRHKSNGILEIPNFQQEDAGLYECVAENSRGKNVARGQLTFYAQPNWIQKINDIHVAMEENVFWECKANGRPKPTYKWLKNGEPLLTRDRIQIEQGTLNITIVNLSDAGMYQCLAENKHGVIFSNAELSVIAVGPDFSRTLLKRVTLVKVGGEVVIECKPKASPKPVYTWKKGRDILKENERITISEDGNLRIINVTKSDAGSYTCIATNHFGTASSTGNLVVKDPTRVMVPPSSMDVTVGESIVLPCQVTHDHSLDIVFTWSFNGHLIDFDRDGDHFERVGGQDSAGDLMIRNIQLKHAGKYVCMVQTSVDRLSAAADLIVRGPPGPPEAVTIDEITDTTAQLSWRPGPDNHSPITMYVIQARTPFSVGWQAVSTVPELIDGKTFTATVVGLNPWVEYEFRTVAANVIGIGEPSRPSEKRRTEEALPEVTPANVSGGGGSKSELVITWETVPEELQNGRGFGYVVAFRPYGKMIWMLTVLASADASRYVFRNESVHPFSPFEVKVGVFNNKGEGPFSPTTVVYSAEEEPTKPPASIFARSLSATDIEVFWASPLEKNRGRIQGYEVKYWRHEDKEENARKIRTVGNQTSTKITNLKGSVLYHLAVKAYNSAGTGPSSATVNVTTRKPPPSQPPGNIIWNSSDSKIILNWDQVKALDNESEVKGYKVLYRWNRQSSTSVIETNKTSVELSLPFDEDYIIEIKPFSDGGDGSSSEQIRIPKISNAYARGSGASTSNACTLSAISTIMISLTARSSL
Chain of UniProt P68400 (P68400 whole entry, looked up): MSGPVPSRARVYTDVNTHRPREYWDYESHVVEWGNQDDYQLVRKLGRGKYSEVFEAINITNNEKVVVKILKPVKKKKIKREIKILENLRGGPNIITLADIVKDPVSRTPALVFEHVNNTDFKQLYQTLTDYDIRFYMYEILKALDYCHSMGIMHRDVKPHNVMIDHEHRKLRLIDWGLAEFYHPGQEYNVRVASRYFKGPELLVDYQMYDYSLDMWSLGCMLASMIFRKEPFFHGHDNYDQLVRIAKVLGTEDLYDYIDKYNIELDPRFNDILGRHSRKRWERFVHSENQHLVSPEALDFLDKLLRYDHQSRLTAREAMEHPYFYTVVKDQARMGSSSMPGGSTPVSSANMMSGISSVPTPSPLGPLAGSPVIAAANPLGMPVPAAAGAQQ
Chain of UniProt Q9UIV1 (Q9UIV1 whole entry, looked up): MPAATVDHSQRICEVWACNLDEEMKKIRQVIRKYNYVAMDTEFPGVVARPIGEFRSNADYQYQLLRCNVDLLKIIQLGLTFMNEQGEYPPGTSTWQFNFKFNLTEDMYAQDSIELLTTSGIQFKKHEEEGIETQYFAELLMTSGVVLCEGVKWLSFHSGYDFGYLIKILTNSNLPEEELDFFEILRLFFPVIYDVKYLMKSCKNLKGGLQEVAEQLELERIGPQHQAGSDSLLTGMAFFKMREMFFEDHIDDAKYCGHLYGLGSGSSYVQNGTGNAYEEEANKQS

log2 fold change, inactive:
CDC25B isoform 4 (UniProt P30305) -0.013
CDC42BPB (UniProt Q9Y5S2) -0.245
CD55 isoform 7 (UniProt P08174) -0.006
CNOT2 (UniProt Q9NZN8) -0.012
C9orf64 (UniProt Q5T6V5) 0.009
CDCA2 (UniProt Q69YH5) -0.013
CNOT7 (UniProt Q9UIV1) 0.122
CCDC82 (UniProt Q8N4S0) 0.021
CLASP2 isoform 3 (UniProt O75122) -0.046
CNOT4 isoform 6 (UniProt O95628) -0.008
CCAR2 isoform 2 (UniProt Q8N163) -0.014
COX5A (UniProt P20674) 0.132
CDK16 isoform 2 (UniProt Q00536) -0.022
CLCN3 (UniProt P51790) -0.003
CIZ1 (UniProt Q9ULV3) -0.012
CDK19 (UniProt Q9BWU1) -0.013
CSNK2A1 (UniProt P68400) 0.113
C6orf120 (UniProt Q7Z4R8) -0.013
CIT isoform 4 (UniProt O14578) -0.168
CLINT1 (UniProt Q14677) 0.16
CBS (UniProt P35520) 0.016
CNTN4 (UniProt Q8IWV2) -0.148
